Results as given in the supplement of paper PMC7411054.
Structures can show the parent of a compound that is named as a salt.

Experiments:
Assay in all cases: lowest phenotypically active concentration; higher = less potent
Settings in all cases: treatment time: 24 h
[1] = test system: A549-TP53BP1-CLTA
Summary of the method: (§1)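 The reporter lines, fifteen in total and built by gene editing in A549, HepG2 and WPMY1 cells, used BFP for segmentation alongside GFP and RFP/FusionRed markers. Each was treated at 0.3, 1, 3 or 9 µM for 24 h in four wells and then imaged live, with live-cell features normalised to solvent control wells. Deviation meant ≥3 of 4 wells beyond the 95th percentile of control Euclidean distances; reproducibility meant a median replicate Pearson correlation above the 95th percentile of non-replicates. Only conditions meeting both were scored as phenotypically active.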

[2] = test system: HepG2-ACTB-RAB5A
Summary of the method: as §1

[3] = test system: HepG2-CANX-COX4
Summary of the method: as §1

[4] = test system: HepG2-GM130-SQSTM1
Summary of the method: as §1

[5] = test system: HepG2-TP53BP1-CLTA
Summary of the method: as §1

[6] = test system: WPMY1-ACTB-RAB5A
Summary of the method: as §1

[7] = test system: WPMY1-CANX-COX4
Summary of the method: as §1

[8] = test system: WPMY1-GM130-SQSTM1
Summary of the method: as §1

[9] = test system: WPMY1-TP53BP1-CLTA
Summary of the method: as §1

[10] = test system: WPMY1-TUBA1B-RELA
Summary of the method: as §1

Measured: lowest phenotypically active concentration

O=C(CCCCSc1nc(-c2ccc(-c3ccccc3)cc2)cc(=O)[nH]1)NO
≤ 0.3 µM: all assays above

Nc1ccc(-c2cccc3c(=O)cc(N4CCOCC4)oc23)cc1
9 µM: [1] | [3] | [5] | [9] | [10]
3 µM: all other assays above

NCC(=O)Nc1ccc(-n2nc(C(F)(F)F)cc2-c2ccc3c(ccc4ccccc43)c2)cc1
≤ 0.3 µM: [6] | [9] | [10]
3 µM: [4]
1 µM: all other assays above

O=C1NC(=O)[C@@H](c2cn3c4c(cccc24)CCC3)[C@@H]1c1c[nH]c2ccccc12 [tivantinib]
≤ 0.3 µM: [6]
1 µM: all other assays above

COc1cc(/C=C/C(=O)N2CCC=CC2=O)cc(OC)c1OC [Piperlongumine]
3 µM: [2] | [3] | [4] | [8]
9 µM: all other assays above

COc1cc(Br)c(Nc2nc(-c3c(C)nc4ncccn34)cs2)c(Br)c1
3 µM: [9]
1 µM: all other assays above

CCNC(=O)c1noc(-c2cc(C(C)C)c(O)cc2O)c1-c1ccc(CN2CCOCC2)cc1
≤ 0.3 µM: all assays above

Cc1ccc(NC(=O)CCCCCC(=O)Nc2ccccc2N)cc1
9 µM: [3] | [6] | [8] | [10]
1 µM: [2]
3 µM: all other assays above

O=C(OC12CC3CC(CC(C3)C1)C2)c1ccc(NCc2cc(O)ccc2O)cc1 [Adaphostin]
9 µM: [1]
3 µM: [3] | [4] | [5] | [9]
1 µM: all other assays above

CS(=O)(=O)c1cccc(CNc2nc(Nc3ccc4c(c3)CCC(=O)N4)ncc2C(F)(F)F)c1
1 µM: [2] | [3] | [5] | [6] | [9]
3 µM: all other assays above

CN(C)CCCNc1c2c(=O)n(C)c(=O)nc-2n(C)c2ccccc12
3 µM: [10]
9 µM: all other assays above

O=C(NCCCNc1nc(Nc2cccc(NC(=O)N3CCCC3)c2)ncc1I)c1cccs1
1 µM: [3] | [5]
3 µM: all other assays above

Oc1ccc(-c2nc(-c3ccc(F)cc3)c(-c3ccncc3)[nH]2)cc1
3 µM: [2] | [8] | [10]
≤ 0.3 µM: [4]
1 µM: [1] | [3] | [5]
9 µM: all other assays above

C[C@@H](CN1CCC(n2c(=O)[nH]c3cc(Cl)ccc32)CC1)NC(=O)c1ccc2ccccc2c1
9 µM: all assays above

CCOC(=O)CCNc1cc(N2CCc3ccccc3CC2)nc(-c2ccccn2)n1
9 µM: [6] | [7] | [10]
3 µM: all other assays above

O=C(CCCc1ccc(-c2ccccc2F)cc1)Nc1ccc(O)cc1
3 µM: [2] | [3] | [4]
9 µM: [5]
1 µM: all other assays above

COc1cc(C(=O)N2CCC(N3CCN(C)CC3)CC2)ccc1Nc1ncc2c(n1)N(C)c1ccccc1C(=O)N2C
9 µM: [1]
3 µM: [5] | [6] | [7] | [9]
1 µM: all other assays above

CC(C)c1cc(-c2n[nH]c(=O)n2-c2ccc3c(ccn3C)c2)c(O)cc1O [ganetespib]
≤ 0.3 µM: all assays above

Cc1ncc(-c2ccnc(Nc3ccc(S(C)(=O)=O)cc3)n2)n1C(C)C
≤ 0.3 µM: all assays above

O=C(CCCCCCC(=O)Nc1cccnc1)NO [Pyroxamide]
9 µM: [1] | [6]
3 µM: all other assays above

CN1CCC(=C2c3ccccc3CC(=O)c3sccc32)CC1 [ketotifen]
9 µM: all assays above

O=C(Nc1cccc(Cl)c1)Nc1ncc(CCNc2ncnc3ccsc23)s1 [SNS 314 mesylate]
≤ 0.3 µM: all assays above

Cc1ccc([N+](=O)[O-])cc1S(=O)(=O)N(C)/N=C/c1cnc2ccc(Br)cn12
≤ 0.3 µM: all assays above

C[C@@H]1CN(CC(=O)Nc2ccc3c(c2)Cc2cccc(-c4cc(=O)cc(N5CCOCC5)o4)c2S3)C[C@H](C)O1
1 µM: [2]
9 µM: [1] | [10]
3 µM: all other assays above

Cc1ccc(C(=O)N(CCCN)[C@@H](c2oc3cc(Cl)ccc3c(=O)c2Cc2ccccc2)C(C)C)cc1
3 µM: [7]
≤ 0.3 µM: all other assays above

CC[C@@H]1C(=O)N(C)c2cnc(Nc3ccc(C(=O)NC4CCN(C)CC4)cc3OC)nc2N1C1CCCC1
1 µM: [3]
≤ 0.3 µM: all other assays above

O=C(NC(NC(=S)Nc1ccc(F)c([N+](=O)[O-])c1)C(Cl)(Cl)Cl)C(c1ccccc1)c1ccccc1 (stereo not given)
9 µM: all assays above

CC1=C(C(=O)Nc2cc3cn[nH]c3cc2F)C(c2ccc(C(F)(F)F)cc2)CC(=O)N1 (stereo not given)
3 µM: [9]
≤ 0.3 µM: all other assays above

Cc1ccc2nc(NCCN)c3ncc(C)n3c2c1
3 µM: all assays above

CCC1(O)CC2CN(CCc3c([nH]c4ccccc34)C(C(=O)OC)(c3cc4c(cc3OC)N(C)C3C(O)(C(=O)OC)C(OC(C)=O)C5(CC)C=CCN6CCC43C65)C2)C1 (stereo not given) [Vinblastine sulfate]
1 µM: [5]
≤ 0.3 µM: all other assays above

COc1ccc(N2C(=O)CSC2c2cccc(Br)c2)c(OC)c1 (stereo not given)
9 µM: [2] | [4] | [5]
3 µM: all other assays above

CCc1cccc(CC)c1NC(=O)N1Cc2[nH]nc(NC(=O)c3ccc(N4CCN(C)CC4)cc3)c2C1
3 µM: [1]
≤ 0.3 µM: [2] | [3] | [4] | [5]
1 µM: all other assays above

O=C1NCCN1CCN1CCC(c2cn(-c3ccc(F)cc3)c3ccc(Cl)cc23)CC1 [sertindole]
3 µM: [4] | [5] | [7] | [10]
9 µM: all other assays above

CCCC1(CCC)CCC2(CCN(CCCN(CC)CC)C2)CC1 [Atiprimod dihydrochloride]
1 µM: all assays above

O=C1Cc2c([nH]c3ccc(Br)cc23)-c2ccccc2N1 [Kenpaullone]
1 µM: [3] | [6] | [7] | [8] | [9]
3 µM: all other assays above

Cc1ccc(/C(=C/CN2CCCC2)c2cccc(/C=C/C(=O)O)n2)cc1 [acrivastine]
9 µM: [1] | [3] | [5] | [9]
3 µM: [2] | [4]
1 µM: all other assays above

Nc1ncnc2c1nc(Cl)n2C1O[C@H](CO)[C@@H](O)[C@H]1O (stereo not given in full) [8-Chloroadenosine]
9 µM: [6]
1 µM: [1] | [2] | [4]
3 µM: all other assays above

CN1CCN(c2ccc(OC(F)(F)F)c(Nc3ncc4c(n3)-c3c(c(C(N)=O)nn3CCO)CC4)c2)CC1
1 µM: [7] | [8]
≤ 0.3 µM: all other assays above
